We go through 49 molecules from PubChem BioAssay AID2012 (Sanford-Burnham Center for Chemical Genomics, 2009).

This assay concerns the target Eukaryotic translation initiation factor 4H (Homo sapiens) (UniProt Q15056). Nature of the assay: eIF4H binding inhibition – biochemical, uHTS, fluorescence polarization, translation initiation inhibitor project, primary screen (AID 2012).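 Also: calls also rest on retests at 20 µM and on dose response follow-up.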 The following applies: eIF4H fluorescence polarization binding assay, stronger effect = higher value.

In all, about 290,000 compounds went through this assay and about 2,700 (0.93%) were called active. No rule for the calls is given here. Shown is part of a subset that was picked to be rich in actives.

For `Cc1ccc(Cn2c(C)nc3c(c2=O)c2nc4ccccc4nc2n3Cc2ccco2)cc1`, the inhibition (in general, the drop in the measured response relative to a control, in per cent) (at 35 µM) was 18% (inactive).
Regarding `O=C(/C=C/c1ccc2c(c1)OCO2)NCc1ccc(F)cc1`, the inhibition (at 35 µM) is 4.7% (inactive).
As for `COc1ccc(OC)c(Nc2nc(-c3ccc(O)c(O)c3)cs2)c1`, under “at 35 µM”, the inhibition was 65.5% (active).
The same measure, in the same setting: under `COC(=O)[C@@H]1CCCN1C(=O)c1cc(COc2cccc3cccnc23)on1` stands 4.3% (inactive).
Still for that read-out and setting: under `Cc1cc(/C=C2\SC(=Nc3ccc(N4CCOCC4)cc3)N(C)C2=O)c(C)n1-c1cccnc1` stands 2.5% (inactive).
As to `CCCc1nc(-c2cc3cc(C)ccc3[nH]c2=O)no1`, the inhibition by setting is: (at 35 µM) 2.5% (active); (confirmation average, at 20 µM) 79.5%.
Take `CN1/C(=C\C(=O)c2oc3ccccc3c2N)C(C)(C)c2ccccc21`: the inhibition (at 35 µM) was -2.5% (inactive).
Still for that read-out and setting: under `CCOC(=O)C1=C(C)NC(=S)NC1c1cccs1` (stereo not given) stands -5% (inactive); under `O=c1c(-c2cccc(Cl)c2)c[nH]n1-c1ccccc1`, 4.3% (inactive); under `Cn1c(=O)[nH]c(=O)c2c1nc(N1CCN(C(c3ccccc3)c3ccccc3)CC1)n2CCO`, 0.3% (inactive).
With `Cc1cc([N+](=O)[O-])ccc1NC(=O)C1CCCO1` (stereo not given), for the setting “at 35 µM”, the inhibition was -1.7% (inactive).
Still for that read-out and setting: under `C/C(=N\NC(=O)COc1ccc(C)cc1[N+](=O)[O-])c1ccc2c(c1)OCCO2` stands -2.1% (inactive).
Consider `O=C(CCCN1C(=O)/C(=C\c2ccco2)SC1=S)Nc1cccc2ccccc12`, for which the inhibition (at 35 µM) is 91.9% (inactive) and the inhibition (confirmation average, at 20 µM) is -11.3%.
Regarding `O=C1NC(c2cccc(Cl)c2)Nc2ccccc21` (stereo not given), the inhibition (at 35 µM) is -8.5% (inactive).
On the same count and under the same terms, the same measure for `Cc1ccc(C)n1C(Cc1ccccc1)C(=O)O` (stereo not given): 83% (active).
As to `CCN1CCN(CCNC(=O)c2ccc3c(c2)NC(=O)/C(=C\c2ccc(OC)c(OC)c2)S3)CC1`, where the note is “at 35 µM”, the inhibition was 22.4% (inactive).
For `COCCNC(=O)c1ccccc1NS(=O)(=O)c1ccc(C)c([N+](=O)[O-])c1`, for the setting “at 35 µM”, the inhibition was 9.2% (inactive).
For the molecule `Oc1ccc(N=Cc2c(O)ccc3ccccc23)cc1`, the inhibition (at 35 µM) was 19% (inactive).
In the case of `Cc1cccc(NC(=O)Nc2nnc(-c3ccccc3)o2)c1`, the inhibition (at 35 µM) is -0.2% (inactive).
As for `Cc1cccc(C(=O)NC(=S)N(C)C2CCCCC2)c1`, where the note is “at 35 µM”, the inhibition is -8.7% (inactive).
Still for that read-out and setting: the same measure for `C=CCn1c(=S)[nH]c2scc(-c3ccco3)c2c1=O`: 94.1% (active).
Consider `O=C(CCc1ccccc1)NNC(=O)COc1ccc(Cl)cc1`, for which the inhibition (at 35 µM) was 0.4% (inactive).
As for `Cc1ccc(-n2nc3ccc(NC(=O)/C=C/c4ccco4)cc3n2)cc1C`, the inhibition by setting is: (at 35 µM) 71.7% (active); (confirmation average, at 20 µM) 73.8%.
`CN(C(=O)CN1C(=O)CCSc2ccc(S(=O)(=O)N3CCCC3)cc21)c1ccccc1`: the inhibition (at 35 µM) was -3.2% (inactive).
Still for that read-out and setting: the same measure for `CSc1ncc(C(=O)NCCCc2ccccc2)c(C)n1`: -7.3% (inactive).
For `CC1(OC(=O)CCc2ccccc2)C(=O)C=C2C=C(c3ccc(C#N)cc3)N(CCc3ccccn3)C=C2C1=O` (stereo not given), the inhibition (at 35 µM) is 35.9% (inactive).
For `Cc1cccc(NS(=O)(=O)c2ccc(-c3cnc(C4CC4)o3)cc2)c1`, the inhibition (at 35 µM) is -2.4% (inactive).
Take `CCC1C(=O)NCCN1C(=O)c1ccc2nc(Cc3ccc(OC)cc3)oc2c1` (stereo not given): the inhibition (at 35 µM) is -1.1% (inactive).
Regarding `CC(=O)c1ccc(NC(=O)CCc2nnc3ccc(NCc4ccco4)nn23)cc1`, for the setting “at 35 µM”, the inhibition is 38.5% (inactive).
`CCOC(=O)c1c(C)[nH]c(C2=NNC(=NC(C)COC)SC2)c1C` (stereo not given): the inhibition by setting is: (at 35 µM) -1.8% (active); (confirmation average, at 20 µM) 93.1%.
Consider `Cc1c(CC(=O)N2CCN(C(=O)C3COc4ccccc4O3)CC2)c(=O)oc2c(O)c(O)ccc12` (stereo not given), for which the inhibition reads like this: (at 35 µM) 61% (active); (confirmation average, at 20 µM) 103%.
On to `Cc1cc(S(=O)(=O)N2CCOCC2)ccc1OCC(=O)N1CCOCC1`, for which the inhibition (at 35 µM) was -9.8% (inactive).
On the same count and under the same terms, the same measure for `O=C(O)c1cccc(N2C(=O)Nc3ccccc3N2O)c1`: 1% (inactive).
As for `CCC(=O)N1CCCc2ccccc21`, the inhibition (at 35 µM) was 100% (active).
The same measure, in the same setting: the same measure for `O=C(Nc1ccc2c(c1)OCO2)c1sc2cc(Cl)ccc2c1Cl`: -4% (inactive); for `CN(CCOc1ccccc1)C(=O)c1cc(COc2c(F)cccc2F)on1`: -0.6% (inactive).
For `CCSCc1nc(N)nc(NCCc2ccccc2)n1`, the inhibition (at 35 µM) is -0.9% (inactive).
Regarding `Cc1cccc(NC(=O)CN2C(=O)c3ccccc3C2=O)c1C`, the inhibition (at 35 µM) was 9.4% (inactive).
In the case of `COc1ccccc1OCCCC(=O)Nc1ccc2c(c1)OCCO2`, for the setting “at 35 µM”, the inhibition is -2.5% (inactive).
As to `O=C1CC(c2ccccc2)C(=O)N1c1cccc(O)c1` (stereo not given), the inhibition (at 35 µM) is -6.1% (inactive).
On the same count and under the same terms, under `COc1ccc(NS(=O)(=O)c2ccc(N3CCOCC3)c(NC(=O)c3ccccc3Br)c2)cc1` stands -4.7% (inactive).
On to `C=CCNc1nnc(C)c2ccccc12`, for which, where the note is “at 35 µM”, the inhibition was -4.9% (inactive).
In the case of `NS(=O)(=O)c1ccc(NC(=O)COC(=O)c2cc3ccccc3oc2=O)cc1`, the inhibition (at 35 µM) was -1.4% (inactive).
The same measure, in the same setting: under `Cc1ccc(Nc2nc(C)cc(C)c2C(N)=O)cc1` stands 5.6% (inactive).
For `CO/N=C(\N)c1ccc([N+](=O)[O-])cc1`, where the note is “at 35 µM”, the inhibition was 0.6% (inactive).
The same measure, in the same setting: the same measure for `O=C(CNC(=O)C1COc2ccccc2O1)N/N=C/c1cc(Br)c(O)c(Br)c1` (stereo not given): 7.4% (inactive).
For the molecule `Cc1ccc(NC(=O)CSc2nn3c(=O)c(C)nnc3s2)cc1Cl`, the inhibition (at 35 µM) was -27.5% (inactive).
For `C=CCNc1nnc(SCC(=O)N2CCCCC2)c2ccccc12`, the inhibition was 85.7% (active) (at 35 µM) and 54.5% (confirmation average, at 20 µM).
As for `COc1cccc(S(=O)(=O)NCc2ccc(C(=O)NCc3ccccn3)cc2)c1`, the inhibition (at 35 µM) is -1% (inactive).
